Measurements taken from the antibiotic and cytotoxicity screens of Wong et al. (2023).
Hit rate of the full screen: of about 39,000 compounds, about 3,300 (8.5%) were called active. What follows is part of a selection rich in actives, with near analogues and random picks from the rest.

Each compound was assayed on HepG2 (assay: cytotoxicity call (relative viability < 0.9)). Details: 10 µM.
With `COc1cccc(OC[C@@H](O)CN(CCO)CCO)c1` the cytotoxicity call was “inactive”.
For `COC(=O)Nc1nc2cc(C(=O)c3ccccc3)ccc2[nH]1`, the cytotoxicity call was “active”.
For `CC(C)NC(=O)N(C)C[C@@H]1Oc2ccc(NC(=O)Nc3ccc4c(c3)OCO4)cc2C(=O)N([C@@H](C)CO)C[C@@H]1C`, the cytotoxicity call was “active”.
With `C[C@@H]1CN([C@@H](C)CO)C(=O)c2cc(NC(=O)c3ccncc3)ccc2O[C@@H]1CN(C)Cc1ccc(-c2ccccc2)cc1` the cytotoxicity call was “inactive”.
For `C[C@H](CO)N1C[C@H](C)[C@@H](CN(C)S(=O)(=O)c2ccccc2)Oc2ncc(-c3cccc(C(=O)N(C)C)c3)cc2C1=O`, the cytotoxicity call was “inactive”.
In the case of `C[C@H]1CN([C@@H](C)CO)C(=O)c2cccc(NC(=O)CCCCCC(=O)Nc3ccccc3N)c2O[C@@H]1CN(C)CC1CCCCC1`, the cytotoxicity call is reported as “active”.
In the case of `Fc1ccc(-c2nc3ccc4ccccc4c3c3c2CCC3)cc1`, the cytotoxicity call is reported as “inactive”.
In the case of `CO[C@H]1CN(C)C(=O)c2cc(NC(=O)NC(C)C)ccc2OC[C@H](C)N(Cc2ccc(-c3ccccn3)cc2)C[C@H]1C`, the cytotoxicity call is reported as “inactive”.
For `C[C@@H]1CN([C@@H](C)CO)C(=O)Cc2cc(NC(=O)C3CC3)ccc2O[C@H]1CN(C)Cc1ccc(Oc2ccccc2)cc1`, the cytotoxicity call was “inactive”.
For `COc1ccc(CN(C)C[C@@H]2OCCCC[C@@H](C)Oc3ccc(NS(=O)(=O)c4ccc(F)cc4)cc3C(=O)N([C@H](C)CO)C[C@H]2C)cc1`, the cytotoxicity call was “inactive”.
In the case of `CC(C)(C)OC(=O)CC[C@]12N=C(c3ccc(OCCCO)cc3)O[C@H]1c1ccccc1CN(C(=O)c1ccccc1)C2=O`, the cytotoxicity call is reported as “inactive”.
With `CC1(C)S[C@H]2[C@@H](NC(=O)[C@@H](NC(=O)N3CCN(S(C)(=O)=O)C3=O)c3ccccc3)C(=O)N2[C@@H]1C(=O)O` the cytotoxicity call was “inactive”.
`C[C@]1(C(=O)NCC(F)(F)F)c2ccccc2C(=O)N(Cc2cc(C(F)(F)F)cc(C(F)(F)F)c2)[C@H]1c1ccc(CO)cc1` was tested, and the cytotoxicity call was “inactive”.
With `Cc1noc(C)c1S(=O)(=O)Nc1ccc2c(c1)CC(=O)N([C@H](C)CO)C[C@@H](C)[C@@H](CN(C)Cc1ccc3c(c1)OCO3)O2` the cytotoxicity call was “active”.
`O=C(/C=C/c1cc2c(cc1Br)OCCO2)c1c(-c2ccccc2)c2cc(Cl)ccc2[nH]c1=O` was tested, and the cytotoxicity call was “active”.
`CC(C)NC(=O)N(C)C[C@H]1Oc2ccc(NC(=O)CCN3CCOCC3)cc2C(=O)N([C@H](C)CO)C[C@@H]1C` was tested, and the cytotoxicity call was “inactive”.
With `COc1ccc([Si](C)(C)[C@H]2[C@H](CCO)O[C@@]3(C(=O)N(Cc4cccc(N5C(=O)c6ccccc6Oc6ccccc65)c4)c4ccccc43)[C@@H]2C)cc1` the cytotoxicity call was “active”.
For `C[C@@H]1CN([C@H](C)CO)C(=O)c2cc(NC(=O)Nc3ccc(F)cc3)ccc2O[C@@H]1CN(C)CC1CCCCC1`, the cytotoxicity call was “inactive”.
In the case of `COc1ccc([Si](C)(C)[C@@H]2[C@@H](CC(=O)N3CCC[C@H]3CO)O[C@]3(C(=O)N(Cc4cccc(N5C(=O)c6cccc7cccc5c67)c4)c4ccccc43)[C@H]2C)cc1`, the cytotoxicity call is reported as “inactive”.
In the case of `C[C@H]1CN([C@@H](C)CO)C(=O)c2cc(NS(=O)(=O)c3ccc(F)cc3)ccc2O[C@@H]1CN(C)S(=O)(=O)c1ccc(F)cc1`, the cytotoxicity call is reported as “inactive”.
With `C[C@@H]1CN([C@H](C)CO)S(=O)(=O)c2ccc(-c3cncnc3)cc2O[C@H]1CN(C)C(=O)NC1CCCC1` the cytotoxicity call was “inactive”.
In the case of `C[C@H]1CN([C@@H](C)CO)C(=O)Cc2cc(NC(=O)c3ccncc3)ccc2O[C@H]1CN(C)Cc1ccc(Oc2ccccc2)cc1`, the cytotoxicity call is reported as “inactive”.
`C[C@H]1CCCCO[C@@H](CN(C)C(=O)CCC(F)(F)F)[C@@H](C)CN([C@@H](C)CO)C(=O)c2cc(NS(=O)(=O)c3ccccc3)ccc2O1` was tested, and the cytotoxicity call was “inactive”.
With `C[C@@H]1CN([C@H](C)CO)C(=O)c2c(c3ccccc3n2C)-c2ccccc2CO[C@H]1CN(C)C(=O)c1cc(Cl)cc(Cl)c1` the cytotoxicity call was “inactive”.
In the case of `Cc1ccc(S(=O)(=O)Nc2ccc3c(c2)CC(=O)N([C@H](C)CO)C[C@@H](C)[C@H](CN(C)Cc2ccc(C(F)(F)F)cc2)O3)cc1`, the cytotoxicity call is reported as “inactive”.
For `NCc1cc(-c2ccccc2Cl)on1`, the cytotoxicity call was “inactive”.
For `NC(C(=O)O)C(O)c1ccc(O)c(O)c1` (configuration not stated), the cytotoxicity call was “active”.
`C[C@H]1CN([C@@H](C)CO)S(=O)(=O)c2ccc(-c3ccc(C(=O)N(C)C)cc3)cc2O[C@@H]1CN(C)C(=O)Cc1ccccn1` was tested, and the cytotoxicity call was “inactive”.
For `COc1ccccc1OCCNCC(O)COc1cccc2[nH]c3ccccc3c12` (configuration not stated), the cytotoxicity call was “active”.
In the case of `C[C@@H]1CN([C@@H](C)CO)C(=O)c2cccc(NC(=O)c3ccc(-c4nccs4)cc3)c2O[C@@H]1CN(C)Cc1ccc(C(=O)Nc2ccccc2N)cc1`, the cytotoxicity call is reported as “active”.
`C[C@@H]1CN([C@@H](C)CO)C(=O)c2cccc(NC(=O)c3ccncc3)c2O[C@H]1CN(C)S(=O)(=O)c1cn(C)cn1` was tested, and the cytotoxicity call was “active”.
For `COc1ccc(S(=O)(=O)Nc2ccc3c(c2)C(=O)N([C@@H](C)CO)C[C@@H](C)[C@@H](CN(C)C(=O)Nc2ccc4c(c2)OCO4)OCCCC[C@H](C)O3)cc1`, the cytotoxicity call was “inactive”.
For `c1ccc2c(c1)Cc1cccnc1-2`, the cytotoxicity call was “inactive”.
`COc1cccc(S(=O)(=O)N(C)C[C@@H]2Oc3ncc(-c4ccccc4)cc3C(=O)N([C@H](C)CO)C[C@@H]2C)c1` was tested, and the cytotoxicity call was “inactive”.
For `C[C@@H]1CN([C@H](C)CO)S(=O)(=O)c2ccc(/C=C/c3ccccc3)cc2O[C@H]1CN(C)C(=O)Nc1cc(F)ccc1F`, the cytotoxicity call was “inactive”.
With `O=C(CN1CCOCC1)N[C@@H]1CC[C@H](CCn2cc(C3CC3)nn2)O[C@@H]1CO` the cytotoxicity call was “inactive”.
In the case of `CN1C(=O)c2cc(NC(=O)c3ccc(F)cc3)ccc2OC[C@@H]2O[C@H](CC(=O)N3CCOCC3)CC[C@@H]21`, the cytotoxicity call is reported as “inactive”.
`OCc1cccnc1` was tested, and the cytotoxicity call was “inactive”.
With `C[C@H](CO)N1C[C@H](C)[C@H](CN(C)C(=O)C2CCCCC2)OCCCC[C@H](C)Oc2ccc(NS(=O)(=O)c3ccccc3)cc2C1=O` the cytotoxicity call was “inactive”.
With `C[C@H]1CN([C@@H](C)CO)C(=O)c2cc(NC(=O)Nc3ccc(C(F)(F)F)cc3)ccc2O[C@@H]1CN(C)S(C)(=O)=O` the cytotoxicity call was “inactive”.
`CN(C)CCC=C1c2ccccc2Sc2ccc(Cl)cc21.Cl` was tested, and the cytotoxicity call was “active”.
`OC[C@H]1CC[C@@H]2O[C@H](CCc3ccc(C#Cc4ccccc4)cc3)[C@@H](n3cc(-c4ccccc4)nn3)C[C@@H]2O1` was tested, and the cytotoxicity call was “active”.
`C[C@H](CO)N1C[C@H](C)[C@@H](CN(C)Cc2ccc(C(=O)O)cc2)Oc2ccc(NC(=O)Nc3ccc(C(F)(F)F)cc3)cc2C1=O` was tested, and the cytotoxicity call was “inactive”.
With `COc1ccc(CN(C)C[C@@H]2OCCCC[C@@H](C)Oc3ccc(NS(=O)(=O)c4ccc(OC)cc4)cc3C(=O)N([C@@H](C)CO)C[C@H]2C)cc1` the cytotoxicity call was “inactive”.
`Cc1ccc(S(=O)(=O)Nc2ccc3c(c2)C(=O)N([C@@H](C)CO)C[C@@H](C)[C@H](CN(C)S(=O)(=O)c2ccc(Cl)cc2)OCCCC[C@@H](C)O3)cc1` was tested, and the cytotoxicity call was “inactive”.
For `CS(=O)(=O)Nc1ccc2c(c1)C(=O)NC2=O`, the cytotoxicity call was “inactive”.
With `C[C@H](CO)N1C[C@H](C)[C@H](CN(C)CC2CC2)OCCCC[C@H](C)Oc2ccc(NC(=O)CCC(F)(F)F)cc2C1=O` the cytotoxicity call was “inactive”.
With `C[C@@H]1CN([C@H](C)CO)C(=O)c2cc(NS(C)(=O)=O)ccc2O[C@H]1CN(C)C(=O)Nc1ccc(C(F)(F)F)cc1` the cytotoxicity call was “inactive”.
For `C[C@H]1CN([C@@H](C)CO)C(=O)Cc2cc(NC(=O)Nc3cccc4ccccc34)ccc2O[C@H]1CN(C)CC1CCCCC1`, the cytotoxicity call was “active”.
With `C[C@@H]1CN([C@@H](C)CO)C(=O)c2cc(NS(=O)(=O)c3ccccc3)ccc2O[C@H]1CN(C)Cc1ccc(Cl)c(Cl)c1` the cytotoxicity call was “inactive”.
In the case of `C[C@H](CO)N1C[C@H](C)[C@@H](CN(C)Cc2ccc(C(F)(F)F)cc2)Oc2ccc(NC(=O)Nc3ccc(C(F)(F)F)cc3)cc2C1=O`, the cytotoxicity call is reported as “inactive”.
In the case of `C[C@@H]1CN([C@@H](C)CO)S(=O)(=O)c2ccc(C#Cc3ccncc3)cc2O[C@@H]1CN(C)C(=O)C1CCCCC1`, the cytotoxicity call is reported as “active”.
With `COc1cccc(C(=O)c2ccccc2)c1` the cytotoxicity call was “inactive”.
For `COCCOC(=O)N1C(=O)[C@@]2(c3cc(C#CCNC(N)=O)ccc31)[C@H](C(=O)N1CCc3cc(OC)c(OC)cc3C1)[C@H]1C(=O)O[C@H](c3ccccc3)[C@H](c3ccccc3)N1[C@@H]2c1ccccc1OCCO`, the cytotoxicity call was “inactive”.
With `NS(=O)(=O)c1ccc(F)c([N+](=O)[O-])c1` the cytotoxicity call was “inactive”.
For `C[C@H](CO)N1C[C@H](C)[C@H](CN(C)Cc2ccc(Oc3ccccc3)cc2)Oc2c(NC(=O)Nc3ccccc3)cccc2C1=O`, the cytotoxicity call was “inactive”.
In the case of `C[C@H]1CN([C@@H](C)CO)C(=O)c2cccc(NC(=O)CCCCCC(=O)Nc3ccccc3N)c2O[C@@H]1CN(C)Cc1ccc(Cl)c(Cl)c1`, the cytotoxicity call is reported as “active”.
`Cl.Cl.OCCOCCN1CCN(C(c2ccccc2)c2ccc(Cl)cc2)CC1` (configuration not stated) was tested, and the cytotoxicity call was “inactive”.
In the case of `CCOC(=O)C(C)(C)Oc1ccc(Cl)cc1`, the cytotoxicity call is reported as “inactive”.
For `CNC(=O)Nc1ccc(S(N)(=O)=O)cc1`, the cytotoxicity call was “inactive”.
For `O=C(Nc1ccccc1)c1ccccc1O`, the cytotoxicity call was “active”.
For `CC(C)NC(=O)N(C)C[C@H]1Oc2ccc(NC(=O)CCCN(C)C)cc2CC(=O)N([C@@H](C)CO)C[C@@H]1C`, the cytotoxicity call was “inactive”.
For `C[C@@H]1CN([C@H](C)CO)C(=O)c2cc(NC(=O)Cc3ccccc3)ccc2O[C@@H](C)CCCCO[C@H]1CN(C)Cc1ccc(C(F)(F)F)cc1`, the cytotoxicity call was “active”.
For `Cc1ccc(NC(=N)N=C(N)N)c(C)c1`, the cytotoxicity call was “inactive”.
With `Cc1ccc(S(=O)(=O)N(C)C[C@@H]2OCCCC[C@@H](C)Oc3ccc(NC(=O)Cc4ccccc4)cc3C(=O)N([C@H](C)CO)C[C@@H]2C)cc1` the cytotoxicity call was “inactive”.
`COC(=O)CNC(=O)/C=C/c1ccc(OC)cc1` was tested, and the cytotoxicity call was “inactive”.
With `CO[C@@H](CN(C)C(=O)c1ccc2c(c1)OCO2)[C@H](C)CN([C@@H](C)CO)S(=O)(=O)c1ccc(F)cc1` the cytotoxicity call was “inactive”.
For `O=C(C[C@H]1CC[C@@H]2NC[C@H](O)COC[C@H]2O1)NCCN1CCCCC1`, the cytotoxicity call was “inactive”.
For `C[C@@H]1CN([C@@H](C)CO)S(=O)(=O)c2ccc(-c3cncnc3)cc2O[C@H]1CN(C)C(=O)NC1CCCC1`, the cytotoxicity call was “inactive”.
In the case of `COc1ccc(NC(=O)Nc2ccc3c(c2)C(=O)N([C@@H](C)CO)C[C@H](C)[C@@H](CN(C)Cc2ccc(Oc4ccccc4)cc2)O3)cc1`, the cytotoxicity call is reported as “inactive”.
In the case of `O=C(N[C@@H](c1ccccc1)c1ccc2ccccc2n1)C1CCN(C(=O)NC(c2ccccc2)c2ccccc2)CC1`, the cytotoxicity call is reported as “inactive”.
With `C[C@@H]1CN([C@H](C)CO)C(=O)Cc2cc(NC(=O)Nc3ccc(C(F)(F)F)cc3)ccc2O[C@@H]1CN(C)Cc1ccccc1` the cytotoxicity call was “active”.
In the case of `C[C@@H]1CN([C@H](C)CO)C(=O)Cc2cc(NC(=O)Nc3ccc(C(F)(F)F)cc3)ccc2O[C@H]1CN(C)Cc1ccc2c(c1)OCO2`, the cytotoxicity call is reported as “inactive”.
`CO[C@H](CN(C)S(=O)(=O)c1ccc(C)cc1)[C@@H](C)CN([C@@H](C)CO)S(=O)(=O)c1cccc(Cl)c1` was tested, and the cytotoxicity call was “inactive”.
With `C[C@@H]1CCCCO[C@@H](CN(C)C(=O)Nc2ccc(C(F)(F)F)cc2)[C@H](C)CN([C@H](C)CO)C(=O)c2cc(NS(C)(=O)=O)ccc2O1` the cytotoxicity call was “inactive”.
`COC(=O)C1=CO[C@@H](O[C@@H]2O[C@H](CO)[C@@H](O)[C@H](O)[C@H]2O)[C@@H]2[C@@H](C)[C@@H](O)C[C@H]12` was tested, and the cytotoxicity call was “inactive”.
`C[C@H]1CN([C@@H](C)CO)C(=O)c2cc(NC(=O)CCCCCC(=O)Nc3ccccc3N)ccc2O[C@@H]1CN(C)Cc1ccccc1` was tested, and the cytotoxicity call was “active”.
